In the antibiotic and cytotoxicity screens of Wong et al. (2023):
Out of some 39,000 compounds screened, about 1,500 (3.8%) were called active. Only a selection was taken, and actives are over-represented in it overall.

Tested on: HSkMC (human skeletal muscle cells)
Assay: cytotoxicity call (relative viability < 0.9)
Details: 10 µM

Row | SMILES | cytotoxicity call
1 | CC1(COc2ccc3c(c2)ncn3-c2ccc3cccc(N4CCC(N)CC4)c3n2)COC1 | active
2 | C[C@H]1CN([C@@H](C)CO)C(=O)c2ccccc2-c2ccccc2CO[C@@H]1CN(C)C(=O)Nc1cccc(F)c1 | inactive
3 | CCO[C@@H]1OC(C(=O)N2CCOCC2)=C[C@H](c2coc3ccccc3c2=O)[C@H]1CCCOC(=O)NCCCCCC(=O)NO | inactive
4 | COC(=O)C1=C(C)NC(C)=C(C(=O)OC(C)(C)CN(C)CCC(c2ccccc2)c2ccccc2)[C@@H]1c1cccc([N+](=O)[O-])c1 | active
5 | Nc1ccn([C@H]2O[C@@H](CO)[C@@H](O)[C@@H]2O)c(=O)n1 | inactive
6 | C[C@@H]1CN([C@H](C)CO)C(=O)c2cc(NC(=O)Cc3ccccc3)ccc2O[C@@H]1CN(C)Cc1ccc(Oc2ccccc2)cc1 | inactive
7 | C[C@H]1CCCCO[C@H](CN(C)Cc2ccc(C(F)(F)F)cc2)[C@@H](C)CN([C@@H](C)CO)C(=O)c2cc(NC(=O)C3CCCCC3)ccc2O1 | inactive
8 | COc1ccc2c3c([nH]c2c1)[C@@H](CO)N(CC1CCOCC1)C[C@]13CCN(CC1)C(=O)C1CCOCC1 | inactive
9 | Cc1cnc(Nc2ccc(F)cc2Cl)nc1-c1c[nH]c(C(=O)N[C@H](CO)c2cccc(Cl)c2)c1 | active
10 | COc1ccc(C#Cc2ccc([C@@H]3[C@H](CO)N4CCCCN(S(=O)(=O)c5cn(C)cn5)C[C@@H]34)cc2)cc1 | inactive
11 | C[C@@H]1CCCCO[C@H](CN(C)C(=O)Nc2cccc3ccccc23)[C@@H](C)CN([C@H](C)CO)C(=O)c2cc(NC(=O)CCC(F)(F)F)ccc2O1 | inactive
12 | C[C@@H]1CN([C@@H](C)CO)C(=O)c2cc(C#Cc3ccccn3)cnc2O[C@H]1CN(C)C(=O)CCN1CCCCC1 | inactive
13 | C[C@@H]1CN([C@H](C)CO)C(=O)c2cc(NC(=O)Nc3ccccc3)ccc2O[C@@H]1CN(C)Cc1ccc(Cl)c(Cl)c1 | inactive
14 | C[C@@H]1CN([C@@H](C)CO)C(=O)c2cccc(NC(=O)c3ccncc3)c2O[C@@H]1CN(C)S(=O)(=O)c1cccs1 | inactive
15 | Cl.N=C(NN=Cc1ccc(Cl)cc1)NN=Cc1ccc(Cl)cc1 | active
16 | C[C@H]1CN([C@@H](C)CO)C(=O)c2cccc(NC(=O)c3ccc(-c4nccs4)cc3)c2O[C@@H]1CN(C)Cc1ccccc1 | inactive
17 | C[C@@H](NC(=O)C[C@H]1C=C[C@H](NC(=O)CN2CCOCC2)[C@H](CO)O1)c1ccccc1 | inactive
